Reference: PubChem BioAssay AID703 (NMMLSC, 2007)
A number with no mark means an inactive call. How the calls were made is not given here.

Target: Integrin alpha-4 (Homo sapiens) (UniProt P13612)
Assay: enhancers of LDV-FITC binding to VLA-4, dose response, cell-based, flow cytometry (AID 703)
Conditions: Jurkat cells, stronger effect = higher value

Sequence of Integrin alpha-4 (Homo sapiens) (P13612 whole entry, looked up): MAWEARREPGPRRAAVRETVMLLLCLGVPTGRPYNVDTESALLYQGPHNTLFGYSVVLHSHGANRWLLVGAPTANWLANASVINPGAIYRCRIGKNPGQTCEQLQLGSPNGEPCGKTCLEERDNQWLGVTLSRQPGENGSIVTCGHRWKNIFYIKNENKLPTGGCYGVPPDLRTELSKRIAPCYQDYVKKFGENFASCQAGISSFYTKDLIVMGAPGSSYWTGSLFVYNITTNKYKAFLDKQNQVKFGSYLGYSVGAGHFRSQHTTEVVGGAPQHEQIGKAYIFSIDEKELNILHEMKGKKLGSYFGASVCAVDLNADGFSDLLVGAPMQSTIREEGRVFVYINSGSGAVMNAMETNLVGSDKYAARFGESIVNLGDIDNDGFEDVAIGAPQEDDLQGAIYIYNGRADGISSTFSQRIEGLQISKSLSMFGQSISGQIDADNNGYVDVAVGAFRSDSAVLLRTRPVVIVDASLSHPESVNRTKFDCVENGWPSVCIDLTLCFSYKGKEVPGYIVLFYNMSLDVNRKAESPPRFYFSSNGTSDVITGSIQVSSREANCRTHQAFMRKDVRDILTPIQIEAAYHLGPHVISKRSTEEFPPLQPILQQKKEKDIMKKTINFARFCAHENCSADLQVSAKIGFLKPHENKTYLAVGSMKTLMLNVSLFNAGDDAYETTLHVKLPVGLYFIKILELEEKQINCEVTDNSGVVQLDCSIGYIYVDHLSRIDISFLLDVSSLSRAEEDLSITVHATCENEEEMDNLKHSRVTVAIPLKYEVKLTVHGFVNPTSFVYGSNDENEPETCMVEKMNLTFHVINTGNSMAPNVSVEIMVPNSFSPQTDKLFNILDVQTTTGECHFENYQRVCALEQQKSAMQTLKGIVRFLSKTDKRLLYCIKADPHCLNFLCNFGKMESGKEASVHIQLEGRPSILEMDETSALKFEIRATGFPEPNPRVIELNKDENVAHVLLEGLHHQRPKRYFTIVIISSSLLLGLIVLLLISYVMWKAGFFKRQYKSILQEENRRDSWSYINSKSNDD

Row | SMILES | activation at 0 C
1 | CN(C)CCCN1c2ccccc2Sc2ccc(C(F)(F)F)cc21 | 0
2 | CCCCC[C@H](O)/C=C/[C@H]1C=CC(=O)[C@@H]1C/C=C\CCCC(=O)O | 0
3 | COC(=O)C1CCN(C(=O)NC(C)(C)C)CC1 | 0
4 | N#Cc1c(N2CCCC2)nc(N)c2c(N)nc(N3CCCC3)cc12 | 0
